Test results published in PubChem BioAssay AID488895 (Broad Institute, 2010).
The campaign covered roughly 340,000 compounds. About 120 (0.035%) were called active. For the sample, actives were picked, then their nearest neighbours and some compounds at random. Values without a mark were called inactive.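 How the source made its calls: active means mean replicate inhibition at least 50% and at least half of replicates individually reaching 50%; inconclusive means only one of the two criteria met; inactive means neither criterion met.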

assay: E. coli Tat export inhibitors, primary screen, MC4100, TorA-mCherry reporter, fluorescence, single point (AID 488895); details: at 10 µM, hits give high values;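 further: exported cargo escapes ClpAP degradation while cytoplasmic cargo is degraded and loses fluorescence; 0% = median of neutral control wells and 100% = median of NaSCN control wells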

Row | Structure (SMILES) | inhibition [%]
1 | CN1CCN(S(=O)(=O)c2ccc(N3CCN(c4ccccc4O)CC3)c([N+](=O)[O-])c2)CC1 | -4.89
2 | Cn1c(=O)c(C(=O)Nc2ncccn2)c(O)c2ccccc21 | -0.24
3 | CC(C)[C@H](NC(=O)N1CCn2c1nc1ccccc12)C(=O)NC1CC1 | 3.55
4 | Cn1cc(CN2CCCCC2c2ccccn2)c(-c2ccc3c(c2)OCCO3)n1 (stereo unspecified) | 3
5 | Cn1c(SCC(=O)NC2CCCCC2)nnc1-c1cc2ccccc2o1 | 1.56
6 | COc1ccccc1N1CCN(C(=O)C2Cc3ccccc3CN2C(=O)c2ccco2)CC1 (stereo unspecified) | -8.37
7 | CC(C)(C)S(=O)(=O)N1Cc2cc(CO)cc(CCO)c2[C@H]1CCO | -5.8
8 | CC(CCN1CCN=C1N(C)C)c1ccccc1 (stereo unspecified) | 1.28
9 | CCC(=O)N1c2ccccc2NC2=C(C(=O)CCC2)C1c1ccco1 (stereo unspecified) | -4.89
10 | Cc1ccc(Cl)cc1NC(=O)COC(=O)C1CCCCC1 | 6.67
11 | N#Cc1nc(N)nc(N(c2ccccc2)c2ccccc2)n1 | -1.07
12 | CCCn1c(C)cc(/C=C(\C#N)C(=O)OCC(=O)N(C)c2c(N)n(Cc3ccccc3)c(=O)[nH]c2=O)c1C | 11
13 | O=C(Nc1cccc(F)c1)NC1CCCCCCC1 | 3.94
14 | COCCCC1CCN(C(=O)C2CCC(=O)N(C3CCCCCC3)C2)CC1 (stereo unspecified) | 1.02
15 | COc1cccc(C(C(=O)NC2CCCC2)N(C(=O)c2ccco2)c2cccc(C(C)=O)c2)c1OC (stereo unspecified) | 7.67
16 | Cn1c(SCC(=O)N2CCCCC2)nc2c(c1=O)SCC2 | 1.18
17 | Cc1nc2ccc(C(=O)N3CCSCC3)cc2s1 | -5.07
18 | CC1(C)CC(=O)C(CC(=O)N2CCC(Cc3ccccc3)CC2)C(=O)C1 | 3.6
19 | CCc1ccccc1N1C(=O)C2C3CC(=O)C(c4ccccc43)C2C1=O (stereo unspecified) | -1.63
20 | COC(=O)c1cc2n(n1)CCCNC2=O | -2.39
21 | COC(=O)c1cc(NC(=O)CC2C(=O)NCCN2C(=O)c2ccc(F)cc2)cc(C(=O)OC)c1 (stereo unspecified) | -6.39
22 | O=S1(=O)CCO[C@H]2Cc3ccccc3[C@H]2N1Cc1ccccc1 | -48.1
23 | CC1(C)C(=O)CCC2(C)C1=CCC1C2C(=O)CC2(C)C1CCC2(O)C(=O)CO (stereo unspecified) | -1.57
24 | O=C(NCC(=O)N(Cc1cccs1)C(C(=O)NC1CCCCC1)c1ccco1)c1cccs1 (stereo unspecified) | 7.02
25 | CC1(C)CC(=O)C(N=Nc2c(F)cccc2F)=C(O)C1 | -8.43
26 | CC1CCN(C(=S)NC2CC3CCC2C3)CC1 (stereo unspecified) | -4.26
